Compounds with a hit are over-represented: about 10% of the library has one in this group of screens.
Pf growth 48h – P. falciparum growth inhibition at 48 hours (one generation); P. falciparum luciferase growth in erythrocytes, 48 h; Potency, µM (doses to about 28.7 µM), inactives show top-dose activity change, negative = inhibition, actives largely listed as inhibitors; 310,000 compounds, 5.9% hits; active = well fitted inhibition curve with a large enough effect; inconclusive = small, poorly fitted or top-dose-only effect, or another doubt; inactive = no such curve, though single readings can be large or run the other way; note: % is set by controls: 0 for no effect and ±100 for the full control effect
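Parasite viability was followed by luminescence of a genomically integrated firefly luciferase. Cultures held 0.1% parasitemia at 2% hematocrit (final), incubated under 5% CO2 at 37 C.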
SARS PLP yeast – blocks SARS-CoV papain-like protease in a yeast assay | S. cerevisiae expressing SARS-CoV PLpro, growth rescue | 330,000 compounds, 0.19% hits | Potency, µM (series often up to 32.9 µM), for the others: top-dose activity, positive = growth rescue, hits mostly activators | AID 485353; note: 0% is about no effect; nearly all actives have a fitted effect of over 55% in size
Pf growth 96h – P. falciparum growth inhibition at 96 hour, primary screen for plastid delayed-death inhibitors | Potency, µM (titrated, usually from 28.7 µM), inactives show at the top dose activity change, negative = inhibition, most hits filed as inhibitors | P. falciparum luciferase reporter growth, 96 h | 320,000 compounds, 6.9% hits; active = well fitted inhibition curve with a large enough effect; inconclusive = small, poorly fitted or top-dose-only effect, or another doubt; inactive = no such curve, though single readings can be large or run the other way; note: % is set by controls: 0 for no effect and ±100 for the full control effect
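Readout is luminescence from an integrated firefly luciferase in P. falciparum. Red cells, 2% hematocrit and 0.05% parasitemia final, were cultured with compound through two parasite generations (96 hours) at 37 C, 5% CO2.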
NS1 function inh – inhibitors of influenza NS1 protein function. 270,000 compounds, 0.4% hits. Potency, µM (top dose mostly 46.1 µM), for inactives: at the top dose activity, positive = more growth; note: actives are rising curves; nearly all actives have a fitted effect of over 50% in size
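Read-out: OD600 growth recovery of NS1-expressing budding yeast. Cells grown overnight at 30C in -URA glucose medium, washed, resuspended and diluted 1:100 in 2% galactose assay medium, pH 6.0. Same strain lacking NS1 served as positive control.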
Active calls of the source: *; ? = inconclusive; nt = no result shown; [ ] = dose if it differs, or a comment. Unless noted, calls come from the whole dose curve. Potency is the fitted concentration of half-maximal effect.

SMILES | Pf growth 48h | SARS PLP yeast | Pf growth 96h | NS1 function inh
CC(C)CC(c1nnnn1CCc1ccccc1)N1CCC(C(N)=O)CC1 (stereo unspecified) | 19.3% | 12.0% | 9.28µM* | -2.6%
CC(=O)c1sc(NC(=O)C2CCCN2S(=O)(=O)c2ccccc2F)nc1C (stereo unspecified) | 7.0% | 2.2% | 2.3% | nt
CCCSc1ccc([C@@H]2[C@@H]3C(=O)N(C)C(=O)[C@@H]3[C@]3(C(=O)OC)CCCCN23)cc1OC | 13.1µM* | -2.2% | ? | nt
COC(C(=O)Nc1ccc(S(=O)(=O)Nc2ccc(F)cc2)cc1)c1ccccc1 (stereo unspecified) | 5.1% | 0.3% | ? | -8.5%
O=C(CSc1nc2ncccc2[nH]1)c1ccc2c(c1)OCO2 | 28.2% | -0.3% | 98.5% | 1.1%
COC(=O)C1=CN(c2ccc(F)cc2)C=C(C(=O)OC)C1c1cccc(Br)c1 | 11.7µM* | 3.1% | -13.8% | 21.8%
Cc1ccc(CNC(=O)C2CCN(C(=O)Nc3ccccc3)CC2)cc1 | 2.8% | -2.1% | 6.6% | 6.3%
CCc1ccccc1OCC(=O)Nc1cc(S(=O)(=O)N(CC)CC)ccc1N1CCOCC1 | 1.31µM* | -14.7% | 1.17µM* | nt
CC[C@@H]1CC=C[C@H]2[C@H]1C(=O)N(Cc1ccccc1)[C@H]2c1ccc2ccccc2c1 | 13.1µM* | -12.3% | ? | -58.0%
CC(C)CN(CC(C)C)C(=O)c1cc(S(=O)(=O)N2CCCCC2)c[nH]1 | ? | -1.2% | ? | 0.8%
CCOC(=O)C1CCN(S(=O)(=O)c2ccc3[nH]c(=O)c(=O)[nH]c3c2)CC1 | -23.3% | -2.4% | 8.9% | nt
COc1ccc(S(=O)(=O)N2CCOCC2)cc1NC(=O)/C=C/c1ccc(F)cc1 | ? | -4.8% | ? | nt
CCCn1nc2cc(C(=O)NC3CCCc4ccccc43)ccc2c1OCC (stereo unspecified) | ? | -7.0% | ? | -1.1%
O=C(/C=C/c1ccco1)NC(=S)Nc1cc(C(F)(F)F)ccc1N1CCOCC1 | -0.1% | 6.0% | ? | 5.7%
O=C(/C=C/c1ccccc1)C1C(=O)c2ccccc2C1=O | 8.1% | -23.5% | 3.7% | -10.1%
COC(=O)c1cc(O)cc(OC)c1C(=O)c1c(O)cc(C)cc1O | ? | 1.1% | 5.22µM* | 5.0%
COc1ccccc1CCNC(=O)C(=O)NCC1OCCN1C(=O)c1ccc(Cl)cc1 (stereo unspecified) | ? | 2.6% | 0.7% | -8.1%
COc1ccccc1NS(=O)(=O)c1cc(NC(=O)COc2ccccc2F)ccc1N1CCOCC1 | nt | 1.6% | nt | nt
O=C(COc1ccc(F)cc1)NCC1CCCO1 (stereo unspecified) | 29.3% | -2.2% | 1.65µM* | 1.8%
CCCCn1c(SCC(=O)Nc2cccc(OC)c2)nc2ccc(N3CCOCC3)cc2c1=O | 9.28µM* | -4.4% | nt | -26.4%
O=C(N/N=C/c1cc(Cl)cc(Cl)c1O)c1ccncc1 | 13.1µM* | -6.6% | 2.33µM* | -72.1%
Cc1cc(C)n(-c2ccc(C(=O)NCC(c3ccco3)N3CCCC3)cc2)n1 (stereo unspecified) | ? | -1.5% | 5.22µM* | nt
CCOc1ccc(S(=O)(=O)N2CCC(C(=O)NCC3CCCO3)CC2)cc1C (stereo unspecified) | 9.8% | 1.1% | 2.33µM* | -21.7%
O=C(N/N=C/c1ccc([N+](=O)[O-])o1)C(=O)Nc1ccc(C(=O)O)cc1 | 2.33µM* | 1.1% | 2.33µM* | -0.6%
Cc1ccc(-c2nn(Cc3ccccc3)cc2C(=O)N2CCN(c3ccccn3)CC2)cc1 | 13.1µM* | -3.7% | ? | nt
SMILES | Pf growth 48h | SARS PLP yeast | Pf growth 96h | NS1 function inh
Cc1cc(Nc2cccc(C(F)(F)F)c2)n2nc(C)nc2n1 | ? | 0.7% | 0.0% | 5.4%
COc1cc(CCC(=O)Nc2ccc(S(=O)(=O)N3CCCC3)cc2)cc(OC)c1OC | ? | -5.9% | ? | nt
COC(=O)c1sccc1NC(=O)CC1NCCNC1=O (stereo unspecified) | 12.6% | -2.3% | 20.0% | 3.7%
COc1ccc(OCc2cc(C(=O)N3CCOCC3)no2)c(Cl)c1 | 195.2% | -1.9% | 53.7% | -7.9%
CC(C)(C)C(=O)Cn1c(=N)n(Cc2ccccc2)c2ccccc21 | 13.1µM* | -51.0% | ? | -37.3%
N#Cc1ccc2c(c1)C[C@]1(CCCCN3C(=O)c4ccccc4C3=O)Oc3c(c(=O)oc4ccccc34)C2O1 | 1.69µM* | -1.5%[6.58 µM] | -18.6%[5.75 µM] | 2.4%
C[N+]1(CC2COC3(CCCCC3)O2)CCCCC1 (stereo unspecified) | ? | -6.1% | -14.8% | 2.2%
Cc1cc(C)cc(NC(=O)Nc2ccc(-n3ccc(C(F)(F)F)n3)cc2)c1 | 11.7µM* | -1.0% | ? | 11.3%
Cc1ccc2nc(N(CCCN(C)C)C(=O)c3cc(-c4cccs4)nc4ccccc34)sc2c1 | -28.6% | -1.7% | 13.1µM* | -38.9%
CC(C)n1cnc2c(N(C)c3cccc(Cl)c3)nc(N(CCO)CCO)nc21 | 13.1µM* | 2.3% | 9.28µM* | -9.5%
CCn1nc(C)c(C(=O)Nc2cc(Oc3cc(C)cc(C)c3)cc([N+](=O)[O-])c2)c1C | ? | -12.8% | 11.7µM* | ?
COc1ccc(-c2csc(NC(C)=O)n2)cc1OC | 28.9% | -3.7% | nt | -5.6%
COc1ccc(/C(C)=N/NC2=NCCN2)cc1Cl | 4.65µM* | -6.6% | 3.7µM* | -1.9%
O=S(=O)(Nc1ccc(C(F)(F)F)cn1)c1ccccc1 | -10.3% | -0.8% | -18.8% | -3.6%
CC1CCCN(c2ccc3nc4ccccc4c(=O)n3n2)C1 (stereo unspecified) | 137.7% | -9.6% | ? | nt
Nn1c(SCC(=O)NCC2CCCO2)nnc1-c1ccc(OC(F)F)cc1 (stereo unspecified) | 5.3% | -5.3% | 37.4% | nt
CCc1ccc(N(C(=O)CCC(=O)Nc2cc(C)on2)C(C(=O)NC(C)(C)C)c2ccc(OC)cc2)cc1 (stereo unspecified) | 2.08µM* | 0.0% | 12.2% | 1.4%
CN(C)CCCNc1ccc(-c2cc(Nc3cccc(Cl)c3)ncn2)cn1 | 1.85µM* | 1.7% | 0.928µM* | -1.4%
c1cc(-c2cccs2)nc(-c2cccs2)c1 | 23.6% | -3.9% | 13.2% | -6.6%
COc1ccccc1C(=O)CN1C(=O)NC2(CCc3ccccc32)C1=O (stereo unspecified) | -21.9% | 4.1% | -3.2% | nt
COc1ccccc1NS(=O)(=O)c1cc(NC(=O)c2cccs2)ccc1N1CCCCC1 | ? | 17.4% | 3.7µM* | ?
Cc1cc(C)c(NC(=O)CN(CC(=O)O)CC(=O)O)c(C)c1Br | -22.6% | nt | 3.38µM* | nt
COc1cc(C(=O)Oc2ccccc2/C=N/NC(=O)c2ccc(Cl)cc2)cc(OC)c1OC | 13.1µM* | 4.1% | 5.7% | -1.3%
O=C(Cc1ccc(Cl)c(Cl)c1)Nc1ccccc1N1CCCC1 | -12.0% | -4.9% | 11.7µM* | -4.9%
Cc1ccc(OCC(=O)c2c(N)n(C)c(=O)n(C)c2=O)c([N+](=O)[O-])n1 | -8.4% | 6.7% | ? | nt
COC(=O)c1c(C)[nH]c(C(=O)C(C)OC(=O)C2CC2)c1C (stereo unspecified) | ? | -6.8% | 41.3% | nt
CCOC(=O)c1c(NC(=O)c2ccccc2N(C)S(=O)(=O)c2ccccc2)sc2c1CCCC2 | ? | 7.8% | ? | ?
Cc1cccc(N2CCN(C(=O)c3ccc4c(c3)CCN4S(C)(=O)=O)CC2)c1C | -12.7% | 0.2% | ? | -6.2%
CCOc1cc(/C=C/c2cccc[n+]2C)ccc1OCC(=O)Nc1ccc(C)cc1 | 0.928µM* | -3.8% | 5.22µM* | -34.8%

Bioassay records: PubChem BioAssay, National Center for Advancing Translational Sciences (NCATS)
